The values below come from PubChem BioAssay (NCI).

SMILES strings stand for the structures. Compounds without any hit were thinned out: in the full panel of roughly 83,000, 20% have a hit.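 Single-dose data. Exposure time 48 hours. Values below 10 considered active.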 Activity calls are given as the source filed them.

The subject of the assay is SW-620 colon. In words: NCI-60 one-dose screen, 48 h (100 = growth as untreated, 0 = no growth, -100 = all killed). The settings on record: 10 µM unless noted. The procedure: Growth inhibition of the SW-620 human tumor cell line is measured as a screen for anti-cancer activity. Cells are grown in 96 well plates and exposed to the test compound for 48 hours. Compounds are tested at a single concentration, which is 10^-5 M for most compounds. The reported endpoint is percent growth (GI% or GIPRCNT), where numbers from 0 - 100% represent growth inhibition, and numbers from -100% - 0 represent cell death. For example, a value of 40 represents 60% growth inhibition. A value of 0 means no net growth occurred over the course of the experiment. A value of -40 indicates 40% of cells at the beginning of the experiment died by the end of the experiment. A value of -100 means all cells are dead at the end of the experiment.
NCI-60 Human Tumor Cell Lines Screen was performed using the standard one-dose NCI protocol, which is described in more detail at https://dtp.cancer.gov/discovery_development/nci-60/default.htm.
Compounds with GIPRCNT values below 10 were considered active. Activity score was based on GIPRCNT using the following formula: […]
Score is 0 for GIPRCNT values of 100 or above, 50 for GIPRCNT values of 0, and 100 for GIPRCNT values of -100.
With `CCOC(=O)c1c(NC(=O)c2cccc(C(F)(F)F)c2)sc2c3c(ccc12)OCN(C)C3`, the growth is -76.5% (active).
For `CCOP(=O)(OCC)OC[C@]12CCC(C)(C)CC1C1=CC[C@@H]3[C@@]4(C)CCCNC(C)(C)[C@@H]4CC[C@@]3(C)[C@]1(C)CC2` (stereo not given in full) the value was 66.3% (inactive); for `Cc1c(C(=O)/C=C/c2ccc(Cl)cc2)nnn1-c1ccc2oc(=O)ccc2c1`, 97.7% (inactive); for `CC(C)NC(=O)c1cc(-c2ccc(NC(=O)Nc3ccc(F)c(C(F)(F)F)c3)cc2)nc2cccnc12`, 106% (inactive).
On to `Cn1ncc2ncc(-c3ccc4ncc(C#N)c(N5CCc6cc(F)c(Cl)cc65)c4c3)cc21`, for which the growth is 54.4% (inactive).
The same measure for `CNC(=O)c1cc(Oc2ccc3c(c2)sc2nc(-c4ccc(N(C)C)cc4)cn23)ccn1`: 27.9% (inactive); for `COc1ccc([C@H]2C(=O)N(c3cc(OC)c(OC)c(OC)c3)[C@@H]2c2ccc(OC)c(O)c2)cc1`: 23.3% (inactive).
For `CCCCCc1ccc(S(=O)(=O)Nc2cc(-c3csc(N)n3)ccc2OC)cc1` the value was 110% (inactive); for `N#C/C(=C\c1ccc(-c2ccc(Cl)cc2)o1)C(=O)Nc1ncc(Cc2ccc(Br)cc2)s1`, -40% (active).
As for `C[C@]12CC[C@H]3[C@@H](CC=C4C[C@@H](O)CC[C@@]43C)[C@@H]1CC[C@@H]2[C@](C)(O)CCc1cccnc1`, the growth is 83.1% (inactive).
The same measure for `N#Cc1cccc(-c2cc(-c3ccc4c(c3)OCCO4)[nH]n2)c1`: 27.5% (inactive); for `O=C(/C=C/Nc1ccc(S(=O)(=O)Nc2ncccn2)cc1)c1ccc(N=Cc2c(O)[nH]c3ccccc23)cc1`: 112% (inactive); for `Cc1ccc2c(n1)C(=O)C(Cl)=C(Nc1cccc(C(F)(F)F)c1)C2=O`: -0.806% (active).
The same measure for `Fc1cccc(Cl)c1/C=N/Nc1nc(N/N=C/c2c(F)cccc2Cl)nc(N2CCCCC2)n1`: 17.2% (inactive); for `O=C(COc1ccc(/C=C2\C(=O)Nc3cc(Cl)ccc32)cc1)Nc1ccc(Cl)cc1`: 55.3% (inactive).
Take `CC(=C(c1ccc(OCCCN(C)C)cc1)c1ccc(OCCCN(C)C)cc1)c1ccc(Cl)cc1`: the growth is 87.8% (inactive).
The same measure for `CN1CCC[C@]2(C)[C@H]3CC[C@@H]4[C@@H]5[C@H]6OC[C@@]5(CCC6(C)C)CC[C@@]4(C)[C@]3(C)CC[C@H]2C1(C)C`: 23.2% (inactive).
As to `COc1ccc(NC(=O)CCCCCCNC(=O)C(O)(O)C(F)(F)F)cc1`, the growth is 10.2% (inactive).
For `COc1ccc([C@@H]2C(=O)N(c3cc(OC)c(OC)c(OC)c3)[C@H]2c2ccc(OC)c(O)c2)cc1` the value was 24.2% (inactive).
For `Cc1ccc2c(n1)C(=O)C(Cl)=C(Nc1ccccc1C(=O)OC(C)(C)C)C2=O` the value was -28.3% (active).
The same measure for `CN(C)CCNc1ccc2ncc(C#Cc3cncc(C(=O)Nc4ccc(CN5CCN(C)CC5)c(C(F)(F)F)c4)c3)n2n1`: -6.29% (active).
Turning to `Cc1ccc2c(n1)C(=O)C(Cl)=C(Nc1cc(C(F)(F)F)cc(C(F)(F)F)c1)C2=O`, the growth is 2.41% (active).
The same measure for `CCS(=O)(=O)Nc1ccc(C(=O)CC2(O)C(=O)Nc3ccccc32)cc1` (stereo not given): 103% (inactive).
With `O=C1[C@@H]2Cc3c([nH]c4ccccc34)[C@H](c3ccc(Cl)cc3)N2C(=O)CN1C1CCN(Cc2ccccc2)CC1`, the growth is 61.3% (inactive).
Turning to `CCc1cc(OC(=O)N2CCC(N3CCCCC3)CC2)ccc1Nc1cc(-c2ccc(-n3cccn3)cc2)[nH]n1`, the growth was -38.3% (active).
The same measure for `N#Cc1nc(-c2ccc(Cl)cc2)oc1N1CCC(S(=O)(=O)N2CCOCC2)CC1`: 95.9% (inactive); for `C#Cc1nc(/C=C/C(=O)NO)cs1`: 45.8% (inactive).
Take `COC(=O)CCCNCCCn1ccc2cc(NCc3cccc(-c4ccccc4)c3C)ccc21`: the growth was 66.5% (inactive).
For `Cc1ccc(S(=O)(=O)NCCCNc2nc(Nc3ccc(N4CCN(C)CC4)cc3)nc3ccsc23)cc1` the value was 20.5% (inactive); for `Oc1[nH]c2ccc(Cl)cc2c1N=Nc1nc(N=Nc2c(O)[nH]c3ccc(Cl)cc23)nc(N2CCOCC2)n1`, 74.3% (inactive); for `COc1cc(-c2nc(-c3ccccc3)[nH]c2-c2ccnc(NCCCNS(=O)(=O)c3ccc(C)cc3)n2)ccc1F`, 108% (inactive).
The same measure for `Cc1cc(=O)oc2cc(OCCCOc3ccc(/C=C/C(=O)Nc4ccc(Br)cc4)cc3)ccc12`: 57.2% (inactive); for `CC(=O)OC[C@@]12Oc3c(cccc3-c3ccc(O)c4c3O[C@]3(COC(C)=O)C(=C4O)C(=O)C[C@H](C)[C@@H]3OC(C)=O)C(O)=C1C(=O)C[C@H](C)[C@@H]2OC(C)=O`: 17.8% (inactive); for `COc1ccc(-c2cc(-c3ccc(N4CCOCC4)cc3)n3c(n2)nc2ccccc23)cc1OC`: 99.2% (inactive).
The same measure for `C#C[C@]1(O)CC[C@H]2[C@@H]3CC=C4c5sc(Nc6ccc(C)cn6)nc5CC[C@]4(C)[C@H]3CC[C@@]21C`: -53.1% (active); for `C#C[C@]1(O)CC[C@H]2[C@@H]3CC=C4c5sc(Nc6cc(C)cc(C)c6)nc5CC[C@]4(C)[C@H]3CC[C@@]21C`: -20.1% (active).
`CC1=C(C)C(=O)C(Nc2cccc(C)c2)=C(Br)C1=O`: the growth was 107% (inactive).
For `O=S(=O)(Oc1ccc(-c2cn3ccsc3n2)cc1)c1cccc(C(F)(F)F)c1` the value was 97.4% (inactive); for `Clc1ccc2c(N/N=C/c3c[nH]c4ccccc34)ccnc2c1`, -74.8% (active); for `CC(C)(C)c1cc(NC(=O)Nc2ccc(-c3cn4c5c(sc4n3)CCc3cn(CCCN4CCCCC4)cc3-5)cc2)no1`, -68.2% (active).
